Screening results from PubChem BioAssay.
BRCA1 expr up: increases BRCA1 expression. MCF7-BRCA1-FFLuc reporter, luminescence, 48 h; response scale: scaled: vehicle 0%, 10 µM genistein 100%. Potency, µM (top dose mostly 46.1 µM), inactives show at the top dose activation, most hits filed as activators. 380,000 tested, 1.1% active. AID 624202; note: potency is the fitted concentration of half-maximal effect; nearly all actives have a fitted effect of over 80% in size
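48 h compound treatment of MCF7-BRCA1-FFLuc cells (phenol-red free MEM, 37 °C), then 15 min with luciferase substrate and luminescence imaging.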
B2AR arrestin: beta2AR (human) beta-arrestin recruitment activity; Potency, µM (highest dose often 46.1 µM), for the others: at the highest dose activation, usual class: activators; AID 492947; 330,000 tested, 0.02% active; beta-arrestin recruitment to beta2AR, cell-based reporter;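 note: potency is the fitted concentration of half-maximal effect; 0% = DMSO controls and full agonism = EC100 isoproterenol or metaproterenol; nearly all actives have a fitted effect of over 65% in size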
RGS4 inhibitor: inhibitors of human regulator of G protein signaling 4; P49798; Transcreener GDP fluorescence polarization, RGS4-accelerated GTP hydrolysis; Potency, µM (series often up to 114 µM), without a hit: at the top dose activity change, negative = inhibition, hits mostly inhibitors; 390,000 tested, 0.039% active; note: potency is the fitted concentration of half-maximal effect; % is set by controls: 0 for no effect and ±100 for the full control effect; nearly all actives have a fitted effect of over 75% in size
Target sequence (P49798 whole entry, looked up): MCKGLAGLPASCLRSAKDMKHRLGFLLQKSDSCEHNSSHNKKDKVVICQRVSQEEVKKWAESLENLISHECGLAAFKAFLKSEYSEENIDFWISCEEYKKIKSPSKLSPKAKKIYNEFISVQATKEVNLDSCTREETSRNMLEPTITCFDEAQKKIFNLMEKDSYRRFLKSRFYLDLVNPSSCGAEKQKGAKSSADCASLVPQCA
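MLSMR compounds (23 nl, pin-transferred) preincubated 10 min at room temperature with a 500nM (2x) first reagent, then RGS4 at 900nM (2x) plus Transcreener GDP mix added; fluorescence polarization (620/688 nm) read before and after 90 min at 30 °C.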
DRD3 agonist: D3 dopamine receptor (human) agonism; D3R DiscoveRx beta-arrestin cells, luminescence, 90 min; AID 652048; 410,000 tested, 0.58% active; P35462; max activation, %; in the data active = max activation above about 30%; note: 0% is about no effect
Target sequence (P35462 whole entry, looked up): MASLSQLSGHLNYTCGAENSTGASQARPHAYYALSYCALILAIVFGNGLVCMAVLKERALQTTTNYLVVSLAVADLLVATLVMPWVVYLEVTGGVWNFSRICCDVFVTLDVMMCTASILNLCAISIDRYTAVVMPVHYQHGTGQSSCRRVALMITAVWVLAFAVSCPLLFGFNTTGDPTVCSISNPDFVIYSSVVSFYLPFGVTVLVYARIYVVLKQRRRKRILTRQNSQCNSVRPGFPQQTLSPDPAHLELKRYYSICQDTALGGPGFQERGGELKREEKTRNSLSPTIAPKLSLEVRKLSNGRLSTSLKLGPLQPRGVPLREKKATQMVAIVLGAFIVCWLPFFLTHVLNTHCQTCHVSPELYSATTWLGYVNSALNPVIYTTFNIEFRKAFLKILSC
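Agonist-mode cell screen: cells plated at 1500/well and incubated overnight at 37 °C, then exposed to library compounds for 90 min at 37 °C. Detection reagent was added for 30–60 min at room temperature, and luminescence was read.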
D3 antag: D3 dopamine receptor (human) antagonism | P35462 | D3R cells, DiscoveRx beta-arrestin luminescence, antagonist mode; hits give low values | max response, negative = inhibition, % | 360,000 tested, 2.5% active | AID 652054; in the data active = max response below about -50%; inconclusive = no clear call, values can overlap the other calls; note: % is set by controls: 0 for no effect and ±100 for the full control effect
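Cells expressing the human receptor were seeded at 1500 cells/well, incubated overnight at 37 degrees C in 5% CO2, then exposed to library compounds with dopamine controls for 90 minutes at 37 degrees C before luminescent detection.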
PTHR1 ag: PTHR1 (human) receptor agonism; Potency, µM (series often up to 115 µM), for inactives: at the highest dose activation, usual class: activators; 410,000 tested, 0.075% active; HEK293 GP2 PTHR1 cells, GloSensor cAMP luminescence, 1 h; Q03431; note: potency is the fitted concentration of half-maximal effect; nearly all actives have a fitted effect of over 55% in size
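HEK-293-derived GP2 cells expressing PTHR1 and a GloSensor cAMP reporter, 3,000/well, plated overnight, given luciferin plus IBMX (each 0.5 mM as added) for 1 h at 37 °C, then compound for 1 h at 37 °C. Luminescence was read after 15 min at room temperature.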
The depositor's hits bear a star; i = inactive; ? = inconclusive; . = no result given; ! = repeats disagree; [ ] = remark or other dose. Hits are enriched below; roughly 3.7% of the tested compounds scored in any of these assays. Unless noted, calls come from the whole dose curve; as a rule, active = well fitted curve in the direction sought with a large enough effect; inconclusive = small, poorly fitted or top-dose-only effect, or another doubt; inactive = no such curve, though single readings can be large; an effect the other way counts as inactive or inconclusive.

SMILES | BRCA1 expr up | B2AR arrestin | RGS4 inhibitor | DRD3 agonist | D3 antag | PTHR1 ag
CCOC(=O)NC(=O)/C(C#N)=C\Nc1sccc1C(=O)OC | -8% | 1% | -8% | 2 | 0 | -7%
Cc1ccc(CCNC(=O)c2ccc(CNS(=O)(=O)c3ccc(F)cc3)cc2)cc1 | . | . | -25% | -5 | . | i
Cc1nn(Cc2cccc(C(=O)NC3CCCCC3)c2)c(C)c1Cl | 5% | 0% | 18% | -1 | -51* | -40%[57.5 µM]
Cc1cc(C)n(-c2ccc(C(=O)N3CCN(S(=O)(=O)c4ccc(Cl)cc4)CC3)cc2)n1 | 6% | 0% | 29% | -2 | 9 | -16%
CCOC(=O)N1CCc2c(sc3nc(SC(C)C)n(N)c(=O)c23)C1 | -27% | -2% | -32% | 31* | 0 | i
Clc1ccc(N/N=C/c2ccncc2)cc1Cl | 7.1µM* | -1% | -8% | -1 | -11 | i
O=C(Nc1c(C(=O)Nc2ccccc2F)oc2ccccc12)c1cc2ccccc2o1 | 8% | . | 5% | 0 | . | -20%
CN(C(=O)c1cc2c(=O)n3ccccc3nc2n1C)C1CCCCC1 | 1.4µM* | 0% | -32% | -3 | -28 | -7%
O=C(CCC(=O)c1ccc(F)cc1)NN1C(=O)NC2(CCCCC2)C1=O | -10% | 0% | -29% | 7 | 5 | i
O=C(NC(=S)NNC(=O)c1ccccc1O)c1cccs1 | 12% | 0% | ? | 37* | 1 | i
O=C(O)c1ccc(C=NN2CCCCCC2)cc1 | 104% | . | -20% | 3 | -17 | i
COc1ccccc1NS(=O)(=O)c1ccc(C)c(C(=O)NC2CCN(Cc3ccccc3)CC2)c1 | -31% | -1% | -9% | -13 | ? | -31%
CCOC(=O)c1sc(NS(=O)(=O)c2ccc(F)cc2)nc1C | 103% | 0% | -9% | 4 | 15 | -31%
C(=C\c1ccccn1)/c1ccccn1 | 2% | 0% | ? | 7 | 7 | -1%
CN1CCN(C2Cc3ccccc3Sc3cc(C(F)(F)F)ccc32)CC1 (stereo unspecified) | -10% | . | 0% | -18 | -96* | i
COc1ccc(-c2nc3sc(CCNC(=O)C(=O)Nc4cc(F)ccc4F)c(C)n3n2)cc1 | . | . | 10% | 8 | . | -6%
Cc1cccc(OCC(O)CN2CCc3ccccc3C2)c1 (stereo unspecified) | 5% | 0% | 10% | -1 | -104* | -2%
COc1ccc(NC(=O)C(C)n2nnc3sc(-c4ccccc4)cc3c2=O)cc1Cl (stereo unspecified) | . | . | ? | 4 | . | i
CSc1ccc(CNCCCSc2ncccn2)cc1 | 28% | 0% | -17% | -9 | ? | 10%
CCOc1cc(C2C(C(=O)c3ccc(C)o3)=C(O)C(=O)N2CCc2ccccc2)ccc1O (stereo unspecified) | -13% | 0% | 19% | 0 | -56* | -8%
Cc1cc(C)cc(OCC(=O)Nc2ccc(N3CCN(C(=O)c4ccco4)CC3)cc2)c1 | -55% | 0% | 1% | 37* | 28 | -2%[57.5 µM]
O=C1NC[C@H](c2ccccc2)OC(=O)[C@@H](Cc2ccc(F)cc2)CC/C=C/C[C@@H]1CC(=O)N(CCO)Cc1ccccc1 | -34% | 0% | -14% | -27 | -70* | -8%
Cc1ccc(Nc2ncnc3nc[nH]c23)cc1 | 11µM* | . | 9% | . | . | .
c1ccc(-c2ccc3c(c2)c2c4n3CCN=C4CCC2)cc1 | -74% | -1% | -23% | -7 | -10 | i
CN(Cc1ccccc1)C(=O)COc1ccc(C(C)(C)C)cc1 | 46% | -1% | 9% | -7 | -8 | -9%
SMILES | BRCA1 expr up | B2AR arrestin | RGS4 inhibitor | DRD3 agonist | D3 antag | PTHR1 ag
CCc1nn2c(=O)c(S(=O)(=O)Nc3ccc(Cl)cc3)c(C)nc2s1 | 6% | 0% | -23% | 2 | 9 | i
CC1(C)C2CCC(CN=C(N)CSS(=O)(=O)O)C1C2 (stereo unspecified) | -17% | . | . | -18 | -99* | i
O=C(Cc1cccs1)NCc1ccccc1F | 72% | 0% | 19% | 0 | 16 | -13%[57.5 µM]
COc1cccc(NC(=O)CCNC(=O)c2ccccc2Cl)c1 | 16% | 0% | -18% | 4 | -6 | -19%
CCOC(=O)c1sc(-c2ccc(F)cc2)cc1N | 11µM* | 0% | 13% | -3 | 8 | -9%[57.5 µM]
Cc1cc(C)cc(Cn2c3ccc(NC(=O)NCCc4cccs4)cc3c(=O)n2C)c1 | -22% | . | . | 5 | -17 | i
C[C@@]12C(=O)N(CCO)CC(=O)N1[C@H](/C=C/c1ccccc1)[C@@H]1C(=O)N(c3ccccc3)C(=O)[C@@H]12 | -4% | 0% | 19% | -4 | -59* | -6%
C(=C\c1ccccc1)/CN1CCN(C(c2ccccc2)c2nnnn2-c2ccc3c(c2)OCCO3)CC1 (stereo unspecified) | -34% | . | . | -6 | -75* | -9%
C=CCNC(=O)c1ccc(CN2CCC(Cc3ccccc3)CC2)cc1 | -21% | -1% | 7% | -26 | ? | -37%
CCCCCCn1nc(C(=O)OCC(=O)c2c(N)n(C)c(=O)n(C)c2=O)c2ccccc2c1=O | -31% | 0% | -11% | 32* | 71 | -8%
O=C(CS(=O)(=O)c1c[nH]c2ccccc12)N1CCc2ccccc21 | 1% | 0% | 4% | 3 | -25 | i
CCc1n[nH]c(=S)n1/N=C/c1ccc(-c2ccc(Br)cc2)o1 | 27% | . | -26% | 0 | -146* | -32%
C=C(C)CN(CC)C(=O)CCc1nnc(CCCc2ccccc2)o1 | ? | 0% | -10% | 0 | 7 | -43%
C=CCOc1ccc(CNc2nccs2)cc1OCC | 14% | -1% | -18% | 8 | -54* | i
Nc1nc(-c2ccc(Br)cc2)cs1 | 16µM* | 0% | -31% | -9 | ? | i
C[C@H]1COC(=O)[C@H](Cc2ccc(F)cc2)C/C=C\C[C@H](CC(=O)NCCO)C(=O)N1 | -11% | 0% | -21% | 30* | -18 | i
COc1cccc(-c2nc(CN3CCN(C(=O)c4ccco4)CC3)c(C)o2)c1OC | -6% | . | . | 10 | 0 | i
